# In the library only some 4.5% were active in any assay of this set; here they are far more common.
# PfHsp40 rescue: compounds rescuing yeast from Plasmodium falciparum HSP40 toxicity | S. cerevisiae expressing PfHsp40, growth rescue, ATP luminescence | hit rate 0.68% among 340,000 | AID 504582 | growth rescue, % at 12.5 µM; in the data active means growth rescue above about 28%, passing the limit was not always enough;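 further: yeast W303a lacking pdr1 and pdr3 grown in galactose medium; growth measured after three days at 30 °C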
# BJeLR viability: kills HRASV12-expressing BJeLR cells | hit rate 0.17% among 300,000 | BJeLR (HRASV12) viability, CellTiter-Glo ATP luminescence, 48 h | inhibition, % (concentration not given with the values); in the data active means inhibition above about 50%
# PrP 5UTR inh: inhibition of PrP 5' UTR reporter expression. cell-based PrP 5' UTR mRNA reporter, plate reader. inhibition, % (concentration not given with the values). hit rate 0.35% among 340,000; in the data active means inhibition above about 52%
# PrPC TRFRET: inhibitors of human cell surface prion protein PrPC | inhibition, % at 13.8 µM | TR-FRET read-out | P04156 | hit rate 0.43% among 370,000 | AID 720596; in the data active means inhibition above about 24%
# FBA Mtb inh: inhibitors of M. tuberculosis fructose-bisphosphate aldolase. P9WQA3. hit rate 2.3% among 360,000. inhibition, % at 1 µM. purified M. tuberculosis FBA, fluorescence read-out
# Target sequence (P9WQA3 whole entry, looked up): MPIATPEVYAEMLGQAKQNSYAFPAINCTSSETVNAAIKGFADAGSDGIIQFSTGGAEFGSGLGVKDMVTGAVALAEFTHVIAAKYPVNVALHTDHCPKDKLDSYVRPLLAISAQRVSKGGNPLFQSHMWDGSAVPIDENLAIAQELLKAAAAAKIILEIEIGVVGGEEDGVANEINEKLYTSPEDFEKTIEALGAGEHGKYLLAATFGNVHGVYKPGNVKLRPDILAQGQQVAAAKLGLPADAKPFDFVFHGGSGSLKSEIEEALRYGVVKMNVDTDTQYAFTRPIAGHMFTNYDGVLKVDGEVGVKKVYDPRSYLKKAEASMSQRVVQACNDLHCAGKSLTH
# GDH-TPI counter-1: GDH-TPI coupled enzyme inhibition counter-screen. GDH-TPI coupled enzyme counterscreen, NADH absorbance. inhibition, % at 4.8 µM. hit rate 1.2% among 360,000. AID 588335; in the data active means inhibition above about 30%
# Mtb FBA inh conf: confirmation of M. tuberculosis fructose-bisphosphate aldolase inhibitors; shares compounds with FBA Mtb inh; purified M. tuberculosis FBA, fluorescence read-out; inhibition, % at 1 µM; hit rate 78% among 5,600; AID 651616
# GDH-TPI counter-2: inhibits GDH-TPI coupling enzymes, flagging Mtb FBA hits; AID 652141; hit rate 81% among 5,600; shares compounds with FBA Mtb inh; inhibition, % at 1 µM; GDH-TPI coupled enzyme counterscreen, fluorescence; in the data active means inhibition above about 10%
# GDH-TPI DR: GDH-TPI dose response counter-screen for Mtb FBA; IC50, µM; shares compounds with FBA Mtb inh; GDH-TPI coupled enzyme assay, fluorescence, artifact counterscreen; hit rate 79% among 170; call rule not given here
# Numbers stand for hits; i = inactive; nt = not tested or not shown; + = active, no number. Unless noted, no stated cut-off is given here; in the data, active means inhibition above about 27%; inactive means the rest.
SMILES,PfHsp40 rescue,BJeLR viability,PrP 5UTR inh,PrPC TRFRET,FBA Mtb inh,GDH-TPI counter-1,Mtb FBA inh conf,GDH-TPI counter-2,others
CCOc1ccc(C(=O)NCC(=O)OCc2csc(-c3ccccc3)n2)cc1,i,i,i,i,28.6,i,193.8,165.9,
CCn1cc(/C=C(\NC(=O)c2ccccc2Cl)C(=O)N2CCOCC2)c2ccccc21,i,i,i,i,i,i,nt,nt,
CC1(C)Cc2nc(N)c(C(=O)NCCO)cc2CO1,i,i,i,i,98.1,i,+,+,
O=C1NC(c2cccs2)Nc2ccccc21 (stereo not given),i,i,i,i,i,i,nt,nt,
COc1ccc2ccccc2c1C1NC(=O)c2ccccc2N1 (stereo not given),i,nt,i,i,44,i,102,74,
COCCNC(=O)c1cc2c(c(-c3cccc(C#CC(C)(C)O)c3)n1)[C@@H](CCO)N(S(=O)C(C)(C)C)C2 (stereo not given in full),nt,nt,nt,i,i,nt,nt,nt,
O=C(Nc1c(C(=O)O)[nH]c2ccccc12)NC1CCCCC1,i,i,i,i,35.5,i,+,174.2,
O=C1CC(O)(C(F)F)Oc2ccc3ccccc3c21 (stereo not given),i,i,i,i,43.8,i,31.2,22.0,
CCCCOC(=O)COc1cc(C)cc2oc(=O)c3c(c12)CCC3,i,i,i,i,i,i,nt,nt,
Cc1cc2nn(-c3ccc(F)cc3)nc2cc1N,i,i,i,i,53.8,45.7,179.3,136.2,
COc1ccc2c(c1)c1ncn(CCc3ccccc3)c(=O)c1n2C,i,i,i,i,105.4,i,106.2,91.4,
N#Cc1c(N2CCOCC2)nc(-c2ccco2)c2c1CCCC2,i,i,i,i,36.5,i,93.4,70.5,
COC(=O)C1CN(Cc2cn(CCOC(C)=O)nn2)CCS(=O)(=O)N1Cc1ccc(Cl)cc1 (stereo not given),nt,nt,nt,i,nt,nt,nt,nt,
COC(=O)c1cc(-c2ccc(F)cc2OCc2ccccc2)c(=O)n2c1CCC2,nt,nt,nt,i,nt,nt,nt,nt,
Cc1cccc(S(=O)(=O)c2c(N)n(-c3ccccc3)c3nc4ccccc4nc23)c1,i,i,i,i,73.5,i,63.3,50.2,
Cc1c(C)c2ccc(OCC(=O)N3C[C@H]4C[C@@H](C3)c3cccc(=O)n3C4)c(C)c2oc1=O,i,i,i,i,34,i,68,40,
CC(C)NC(=O)Nc1cccc2c1O[C@H](CN(C)S(=O)(=O)c1ccccc1)[C@@H](C)CN([C@H](C)CO)C2=O,i,nt,i,i,39,i,59,61,
COc1ccc(-c2ccc(-c3noc(C)n3)c(OC)n2)cc1,i,i,nt,i,73.7,i,92.9,87.8,
CC(C)(C)N1Cc2nnn(Cc3ccccc3)c2-c2ccccc2S1(=O)=O,nt,nt,nt,i,nt,nt,nt,nt,
O=C(/C=C/c1ccc(O)c(O)c1)c1ccccc1O,i,i,i,i,i,i,nt,nt,
COCCCNC(=S)Nc1cc2oc3ccccc3c2cc1OC,i,i,i,i,i,i,nt,nt,
N#CC1(C#N)C(c2ccccc2)OC23CCCCCC2C1(C#N)C(=N)O3 (stereo not given),i,i,i,i,41,i,40,34,
Cc1ccc(C2=CCN(C)C(=O)N2c2ccc([N+](=O)[O-])cc2)cc1,nt,nt,nt,i,nt,nt,nt,nt,
COC(=O)[C@]12C[C@H](CC(=O)N3CCCCC3)C(=O)N(Cc3ccco3)C1=C[C@H](COCc1ccccc1)O[C@@H]2C,nt,nt,nt,i,nt,nt,nt,nt,
O=C(c1cc(-c2cccs2)nc2ccccc12)N1CCN(S(=O)(=O)c2ccccc2)CC1,i,i,i,i,57.0,i,97.7,75.7,
SMILES,PfHsp40 rescue,BJeLR viability,PrP 5UTR inh,PrPC TRFRET,FBA Mtb inh,GDH-TPI counter-1,Mtb FBA inh conf,GDH-TPI counter-2,others
O=S(=O)(c1ccc(Cl)s1)N1CCC(c2cn3ccccc3n2)CC1,nt,nt,nt,i,nt,nt,nt,nt,
COC(=O)[C@@]12CCCN1[C@H](c1ccc(-c3ccc(OC)cc3)c(OC)c1)[C@@H]1C(=O)N(C)C(=O)[C@@H]12,i,nt,i,i,29,i,+,+,
CS(=O)(=O)N1CCC[C@]2(CC[C@@H](CCC#N)O2)C1,nt,nt,nt,i,nt,nt,nt,nt,
O=c1[nH]c2ccccc2nc1-c1ccccc1,i,i,i,i,45,31,79,76,
COc1ccc(C2C(C(=O)Nc3ccc(Cl)cc3)CCC(=O)N2c2ccc(OC)cc2)cc1 (stereo not given),nt,nt,nt,i,nt,nt,nt,nt,
O=C(NC1CCCCN(Cc2cccc(C(F)(F)F)c2)C1=O)c1c(F)cccc1F (stereo not given),nt,nt,nt,i,nt,nt,nt,nt,
COCc1c(Br)c(C)[nH]c(=O)c1C#N,i,i,i,i,32,i,71,50,
CC1CCC2(CCC(=O)N2CCCOC(=O)c2ccccc2)CC1 (stereo not given),nt,nt,nt,i,nt,nt,nt,nt,
c1csc(-c2cnc3ccccc3n2)c1,i,i,i,i,63.1,i,i,i,
Cc1c(CC(=O)N2C[C@H]3C[C@@H](C2)c2cccc(=O)n2C3)c(=O)oc2cc3occ(C(C)(C)C)c3cc12,i,i,i,i,i,i,nt,nt,
O=[N+]([O-])c1ccccc1S(=O)(=O)N1CCC(c2cn3ccccc3n2)CC1,nt,nt,nt,i,nt,nt,nt,nt,
CCCCc1cc(=O)oc2cc(C)cc(OCC(=O)NC(Cc3ccc(Cl)cc3)C(=O)O)c12 (stereo not given),i,i,i,i,63,i,105,68,
CCc1nnc(NC(=O)C2CCN(S(=O)(=O)Cc3ccccc3)CC2)s1,i,nt,i,i,34.6,i,86.0,68.8,
CSc1cc(-c2ccccc2)n(C)c(=O)c1C#N,i,i,i,i,i,i,nt,nt,
CCOC(=O)Cn1cc(CN2CCS(=O)(=O)N(Cc3ccc(OC)cc3)C(C(=O)OC)C2)nn1 (stereo not given),nt,nt,nt,i,nt,nt,nt,nt,
O=C(COC(=O)c1cc(-c2cccs2)nc2ccccc12)NC1CCS(=O)(=O)C1 (stereo not given),i,i,i,i,48.1,i,43.5,29.2,
COC(=O)c1sccc1NC(=O)CN(C)NS(=O)(=O)c1ccc(F)cc1,i,i,i,i,27,i,95,72,
COc1ccc(C(CNC(=O)c2ccc(-n3cnnn3)cc2)N2CCOCC2)cc1 (stereo not given),i,i,i,i,43.2,i,174.9,152.8,
COC(=O)c1ccc(C(=O)OC)c(NC(=O)/C=C/C(=O)O)c1,i,i,i,i,57,i,52,50,
Cc1ccc(NC(=O)CN(C)C(=O)c2cc(-c3ccco3)nc3ccccc23)cc1,i,i,i,i,i,i,nt,nt,
CCCCc1nc(N2CCOCC2)c(C#N)c2c1COC(C)(C)C2,i,i,i,i,35.3,i,i,i,
Cc1cnn(-c2ccccc2)c1NC(=O)COCc1ccccc1,nt,nt,nt,i,nt,nt,nt,nt,
Cc1cc(C=O)c(C)n1-c1ccc(N2CCOCC2)cc1,i,i,i,i,54,i,+,+,
CC1CCC2C(C1)Nc1c(C(=O)O)cccc1C2(C)C (stereo not given),i,i,i,i,77,i,i,11,
